RGS4 inhibitor: blocks human RGS4-accelerated GTP hydrolysis. Potency, µM (doses to about 114 µM), actives largely listed as inhibitors. P49798. AID 504845. hit rate 0.039% among 390,000. Transcreener GDP fluorescence polarization, RGS4-accelerated GTP hydrolysis; active = well fitted inhibition curve with a large enough effect; inconclusive = small, poorly fitted or top-dose-only effect; inactive = no such curve, though single readings can be large or run the other way; note: nearly all actives have a fitted effect of over 75% in size
Target sequence (P49798 whole entry, looked up): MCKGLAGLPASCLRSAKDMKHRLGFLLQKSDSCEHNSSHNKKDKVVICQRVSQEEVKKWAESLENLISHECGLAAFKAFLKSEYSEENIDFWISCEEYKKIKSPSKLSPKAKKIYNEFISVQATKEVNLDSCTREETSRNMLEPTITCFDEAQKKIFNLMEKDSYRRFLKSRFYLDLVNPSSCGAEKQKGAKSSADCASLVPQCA
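MLSMR compounds (23 nl, pin-transferred) preincubated 10 min at room temperature with a 500nM (2x) first reagent, then RGS4 at 900nM (2x) plus Transcreener GDP mix added; fluorescence polarization (620/688 nm) read before and after 90 min at 30 °C.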
DRD3 agonist: agonists of human D3 dopamine receptor | hit rate 0.58% among 410,000 | P35462 | D3R DiscoveRx beta-arrestin cells, luminescence, 90 min | AID 652048 | max activation, %; in the data active = max activation above about 30%
Target sequence (P35462 whole entry, looked up): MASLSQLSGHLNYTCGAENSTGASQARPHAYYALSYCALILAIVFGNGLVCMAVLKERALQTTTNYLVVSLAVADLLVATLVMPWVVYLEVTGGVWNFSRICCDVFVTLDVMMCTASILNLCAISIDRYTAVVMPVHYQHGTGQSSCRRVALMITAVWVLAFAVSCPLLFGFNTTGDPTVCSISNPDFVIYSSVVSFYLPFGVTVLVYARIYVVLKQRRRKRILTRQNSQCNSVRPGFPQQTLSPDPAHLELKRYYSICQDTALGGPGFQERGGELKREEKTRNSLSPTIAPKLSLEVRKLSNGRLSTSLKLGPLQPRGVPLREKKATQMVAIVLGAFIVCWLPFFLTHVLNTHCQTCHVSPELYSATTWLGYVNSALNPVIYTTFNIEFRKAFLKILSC
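Agonist mode: compounds and dopamine controls were applied to plated cells for 90 min at 37 degrees C after an overnight attachment at 1500 cells/well. Luminescent read-out followed 30 - 60 minutes at room temperature with DiscoveRx detection reagent.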
pAkt inh: blocks phosphorylation of Akt | Neuro2A IGF-stimulated pAkt S473 HTRF, 20 min; active compounds read low | activity change, % for hits at 50 µM | hit rate 0.32% among 360,000 | AID 651550; in the data active = activity change below about -80%; inconclusive = mostly about -51% to -80%
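Single-point screen (50 µM final compound) in Neuro2A cells stimulated 20 min with 6 nM IGF at 37 deg C. After lysis, Ser473-phosphorylated Akt read by HTRF (ex 330 nm, em 615/665 nm) as the 665/615 ratio.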
LDHA block: blocks human lactate dehydrogenase A; P00338; purified LDHA, NADH/diaphorase-resazurin fluorescence; active compounds read low; activity change, % (values are at about 110 or 230 µM); hit rate 0.15% among 480,000; in the data active = activity change below about -30%; inconclusive = mostly about -25% to -30%
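Enzyme activity of human lactate dehydrogenase 5 (2 nM; 0.06 mM NADH, 0.2 mM pyruvate, 5 min, RT) is measured via a resazurin/diaphorase fluorescence readout of residual NADH.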
DRD3 antagonist: antagonists of human D3 dopamine receptor. D3R cells, DiscoveRx beta-arrestin luminescence, antagonist mode; active compounds read low. hit rate 2.5% among 360,000. max response, negative = inhibition, %. AID 652054; in the data active = max response below about -50%; inconclusive = no clear call, values can overlap the other calls
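Cells expressing the human receptor were seeded at 1500 cells/well, incubated overnight at 37 degrees C in 5% CO2, then exposed to library compounds with dopamine controls for 90 minutes at 37 degrees C before luminescent detection.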
PI4K2A inh: inhibitors of human PI4K2A; purified PI4K2A, ADP-Glo luminescence, 1 h; active compounds read low; activity change, negative = inhibition, % at 76.9 µM; hit rate 0.13% among 420,000; AID 1346378; in the data active = activity change below about -50%; inconclusive = mostly about -30% to -49%
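Compounds are screened against recombinant PI4K2A using PI as substrate and ATP, the latter dispensed at 300 microM. Reactions run one hour at ambient temperature before ADP-Glo detection; full inhibition defined by wells lacking enzyme.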
Of the large screens only hits and unclear results are named; the others gave an inactive call. Most compounds without a hit are left out; they make up all but 2.8% or so of the library.

COc1ccc(/C(O)=C2/C(=O)C(=O)N(Cc3cccnc3)C2c2ccncc2)cc1F (stereo not drawn)	DRD3 antagonist -136
Nc1ccc2c3c(cccc13)-c1ccccc1-2	DRD3 agonist 30.0
CC(=O)NCCCNC(=O)c1cc2ccccc2[nH]1	none (no result: RGS4 inhibitor, DRD3 agonist, pAkt inh, DRD3 antagonist, PI4K2A inh)
CCOc1cc(C2C3=C(CCCC3=O)OC3=C2C(=O)CCC3)cc(Br)c1OCC(=O)O	LDHA block -33.2 (no result: RGS4 inhibitor, DRD3 agonist, pAkt inh, DRD3 antagonist, PI4K2A inh)
O=C1C(=Cc2ccco2)CCCC1=Cc1ccco1	RGS4 inhibitor inconclusive
O=C(Nc1ccccc1)Nc1nnc([C@@H]2C[C@H](O)[C@@H](CO)O2)s1	DRD3 antagonist -68 (no result: RGS4 inhibitor)
CC(=O)c1ccc(NC2OCC(O)C(O)C2O)cc1 (stereo not drawn)	none (no result: RGS4 inhibitor, DRD3 agonist, pAkt inh, DRD3 antagonist, PI4K2A inh)
COc1cc(OC)c(OC)cc1CNC(=O)c1nn(Cc2ccccc2)c(=O)c2ccccc12	none (no result: RGS4 inhibitor, DRD3 agonist, pAkt inh, DRD3 antagonist, PI4K2A inh)
CCc1nnc(NC(=O)c2ccc(S(=O)(=O)N(C)Cc3ccccc3)cc2)o1	none
COc1cc(C(=O)NCCOc2cc(C)ccc2C(C)C)cc(OC)c1OC	none
COc1ccc2cc(C(c3nnnn3C(C)(C)C)N3CCSCC3)c(=O)[nH]c2c1 (stereo not drawn)	DRD3 antagonist -57.1
COc1ccc(S(=O)(=O)Nc2ccc3c(c2)n(C)c(=O)n3C)cc1C	none
CNS(=O)(=O)c1ccc(C(=O)NCC(=O)O)cc1	none (no result: RGS4 inhibitor, DRD3 agonist, pAkt inh, DRD3 antagonist, PI4K2A inh)
CCOC(=O)N1CCN(Cc2cc(=O)oc3cc(C)c(C)cc23)CC1	none (no result: RGS4 inhibitor, DRD3 agonist, pAkt inh, DRD3 antagonist, PI4K2A inh)
O=C(N/C(=C/c1ccc(Br)cc1)C(=O)N1CCCCC1)c1ccccc1F	DRD3 antagonist -57
O=C(Nc1ccccc1C(=O)NC1CC1)c1ccc([N+](=O)[O-])o1	DRD3 antagonist -62.6
COc1ccc(CN(C)C(=O)NCc2nc(C)cs2)cc1	none (no result: RGS4 inhibitor, DRD3 agonist, pAkt inh, DRD3 antagonist, PI4K2A inh)
CCc1ccc(-n2c(SCc3c(C)noc3C)nnc2-c2ccncc2)cc1	none
c1ccc(CCNc2nc(-c3ccccn3)nc3ccccc23)cc1	DRD3 antagonist -70
O=C(CN1C(=O)COc2ccccc21)N(CCCN1CCOCC1)CC1CC=CCC1 (stereo not drawn)	DRD3 antagonist -56.5
O=C(CN1C(=O)COc2ccccc21)NCCCN1CCOCC1	none
O=C(Nc1ccc(Oc2ccc3ccccc3c2)cc1)c1ccco1	none
COc1ccc(NC(=O)C(=O)NCCN2CCN(C(=O)c3cccc(C)c3)CC2)cc1	none (no result: RGS4 inhibitor, DRD3 agonist, pAkt inh, DRD3 antagonist, PI4K2A inh)
COC(=O)c1ccccc1NCC(=O)NC(=O)NC(C)C	none (no result: RGS4 inhibitor, DRD3 agonist, pAkt inh, DRD3 antagonist, PI4K2A inh)
CN1CCC(N(C)CC(=O)Nc2ccc3c(c2)OC(F)(F)O3)CC1	LDHA block -34
CCN(CC)CCN(C(=O)c1ccc2c(c1)CCCC2)c1nc2ccc(OC)cc2s1	DRD3 antagonist inconclusive
O=[N+]([O-])c1ccc(C(O)C[n+]2ccccc2)cc1 (stereo not drawn)	LDHA block -30
Cc1ccc(C)n1-c1ccc(C(=O)NN)cc1	RGS4 inhibitor inconclusive, PI4K2A inh -81.6
CCc1nnsc1C(=O)NC(C)c1ccc(OC(C)C)c(OC)c1 (stereo not drawn)	none (no result: RGS4 inhibitor, DRD3 agonist, pAkt inh, DRD3 antagonist, PI4K2A inh)
c1ccc2c(c1)OCC(CN1CCCCC1)O2 (stereo not drawn)	none (no result: RGS4 inhibitor, pAkt inh, LDHA block, DRD3 antagonist, PI4K2A inh)
CN(CCCNC(=O)c1cc2cc(F)ccc2[nH]1)Cc1ccccc1	none (no result: RGS4 inhibitor, DRD3 agonist, pAkt inh, DRD3 antagonist, PI4K2A inh)
COCCNC(=O)C1(C)CCCN(CCOc2ccc(Cl)cc2)C1 (stereo not drawn)	DRD3 antagonist -55.1 (no result: RGS4 inhibitor)
CCN1C/C(=C/c2ccc(OC)c(O)c2)C(=O)/C(=C/c2ccc(OC)c(O)c2)C1	DRD3 antagonist inconclusive
COc1ccc(C(=O)Cn2c(C)nc([N+](=O)[O-])c2Br)cc1	DRD3 antagonist -55.7
CC(C)=CCC[C@H](C)C[C@@H]1Cc2[nH]c(=S)[nH]c(=O)c2[C@@H](c2ccc(F)cc2)O1	DRD3 antagonist -55.5 (no result: RGS4 inhibitor)
O=c1ccc2cc([N+](=O)[O-])c(CCO)cc2o1	DRD3 antagonist -52.2
Cc1cc(OCCOCCNC(C)C)cc(C)c1Cl	DRD3 antagonist -58
COc1ccc(NC(=O)c2ccc(CN3CCc4ccccc4C3)cc2)c(OC)c1	DRD3 antagonist -101
O=C(CC(=O)c1ccccc1)Nc1cc(C(F)(F)F)ccc1Cl	none
CN(c1ccccc1)S(=O)(=O)c1ccc(C(=O)Nc2nnc(-c3ccc(F)cc3)o2)cc1	DRD3 antagonist -88

High-throughput results as filed in PubChem.
